This is a sample that favours compounds with a hit; in the whole collection about 2.9% have one here.
TSG101-PTAP inh: blocks PTAP/TSG101 interaction to inhibit HIV-1 budding. AID 493005. Fluorescence polarization, FITC-PTAP peptide / Tsg101 binding. Q99816. 340,000 tested, under 10 active. Potency, µM (highest dose often 115 µM), for the others: top-dose activity change, negative = inhibition, most hits filed as inhibitors; active = well fitted inhibition curve with a large enough effect in the main read-out, with a control signal flat, not every such curve was filed as active; inconclusive = small, poorly fitted or top-dose-only effect, or effect the other way, or a change in a side signal; inactive = no such curve, though single readings can be large or run the other way; also: potency is read from the fitted curve at half-maximal effect; % of control where 0% means no effect
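FP read-out: FITC-PTAP peptide, 50 nM final, binding Tsg101 binding domain, 10 uM final; 20 min, r.t.; 10 mM HEPES pH 7.5, 0.15 M NaCl, 0.01% Tween 20, 3 mM EDTA, 0.1 mM TCEP.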
D3 antag: blocks the human D3 dopamine receptor | P35462 | D3R cells, DiscoveRx beta-arrestin luminescence, antagonist mode; active compounds read low | max response, negative = inhibition, % | 2.5% of 360,000 active | AID 652054; in the data active = max response below about -50%; inconclusive = no clear call, values can overlap the other calls; also: % is scaled to controls: 0 for no effect and ±100 for the full control effect
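Cells plated overnight at 1500 cells/well, then exposed to library compounds with dopamine controls for 90 minutes at 37 degrees C. DiscoveRx reagent added for 30–60 minutes at room temperature; luminescence read, quantitative HTS format.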
DRD3 agonist: D3 dopamine receptor (human) agonism; 0.58% of 410,000 active; D3R DiscoveRx beta-arrestin cells, luminescence, 90 min; P35462; AID 652048; max activation, %; in the data active = max activation above about 30%; also: 0% is about no effect
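Agonist mode: compounds and dopamine controls were applied to plated cells for 90 min at 37 degrees C after an overnight attachment at 1500 cells/well. Luminescent read-out followed 30 - 60 minutes at room temperature with DiscoveRx detection reagent.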
MmCpn inh: M. maripaludis TRiC chaperonin inhibition | purified Mm-Cpn ATPase, ADP Transcreener TR-FRET | 0.031% of 330,000 active | Potency, µM (highest dose often 76.9 µM), without a hit: at the highest dose activity, negative = inhibition, actives largely listed as inhibitors; active = well fitted inhibition curve with a large enough effect; inconclusive = small, poorly fitted or top-dose-only effect; also: potency is read from the fitted curve at half-maximal effect; % is scaled to controls: 0 for no effect and ±100 for the full control effect; nearly all actives have a fitted effect of over 80% in size
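25 nM Mm-CPN + cpd, 10 min 37°C; + 10 uM ATP, 30 min 37°C; buffer 30 mM Tris pH 7.4, 100 mM KCl, 5 mM MgCl2, 1 mM DTT; Transcreener ADP HTRF detection 30 min RT.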
Rango complex inh: inhibitors of Rango-importin beta complex formation. Rango CFP/YFP FRET sensor + importin beta, 45 min. Potency, µM (titrated, usually from 92.2 µM), for the others: top-dose inhibition of complex formation. 0.031% of 340,000 active;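 also: potency is read from the fitted curve at half-maximal effect; 0% = DMSO wells and 100% = buffer wells lacking importin beta; nearly all actives have a fitted effect of over 15% in size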
Target sequence (Q14974 whole entry, looked up): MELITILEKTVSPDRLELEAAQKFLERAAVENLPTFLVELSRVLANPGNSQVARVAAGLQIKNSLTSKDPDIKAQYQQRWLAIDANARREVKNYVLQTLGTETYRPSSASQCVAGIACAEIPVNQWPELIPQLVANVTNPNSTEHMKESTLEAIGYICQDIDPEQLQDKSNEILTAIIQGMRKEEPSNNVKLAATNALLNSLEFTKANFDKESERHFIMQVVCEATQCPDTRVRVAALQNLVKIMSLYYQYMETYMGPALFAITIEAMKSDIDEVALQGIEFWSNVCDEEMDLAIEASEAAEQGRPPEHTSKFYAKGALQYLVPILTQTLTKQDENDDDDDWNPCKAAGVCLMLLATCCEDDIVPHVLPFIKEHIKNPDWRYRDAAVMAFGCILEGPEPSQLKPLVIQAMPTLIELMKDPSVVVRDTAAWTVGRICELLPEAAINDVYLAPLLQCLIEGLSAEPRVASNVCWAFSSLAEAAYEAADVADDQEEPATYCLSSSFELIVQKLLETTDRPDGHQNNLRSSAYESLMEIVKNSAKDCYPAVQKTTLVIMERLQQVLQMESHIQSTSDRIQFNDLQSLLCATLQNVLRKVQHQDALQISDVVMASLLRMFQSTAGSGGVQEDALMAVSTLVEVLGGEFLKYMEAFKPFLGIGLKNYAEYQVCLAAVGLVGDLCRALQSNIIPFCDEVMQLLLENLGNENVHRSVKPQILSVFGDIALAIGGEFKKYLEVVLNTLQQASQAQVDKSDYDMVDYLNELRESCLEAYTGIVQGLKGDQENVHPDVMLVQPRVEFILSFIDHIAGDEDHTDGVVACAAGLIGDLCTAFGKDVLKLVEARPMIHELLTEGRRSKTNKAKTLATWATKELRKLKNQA
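Inhibition scored from the CFP 486 nm/YFP 530 nm FRET ratio 45 min after adding 0.125 microM importin beta to 50 nM Rango biosensor preincubated 5 min with compound (room temperature, PBS with DTT, Tween-20, BSA). No-importin wells as positive control.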
Rango release inh: inhibitors of RanGTP-induced Rango-importin beta complex dissociation; AID 540253; Biochemical FRET Rango-importin beta, RanGTP-induced dissociation; O95149+P62826; Potency, µM (doses to about 46.1 µM), for inactives: top-dose activity change, negative = inhibition; 0.071% of 340,000 active; also: potency is read from the fitted curve at half-maximal effect; % of control where 0% means no effect; nearly all actives have a fitted effect of over 45% in size
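Compounds preincubate 5 min with complex of recombinant Rango and importin beta in PBS with 1 mM DTT. Ran (0.6 uM) loaded with 2 mM GTP plus 0.2 uM RCC1 starts dissociation; FRET is recorded 45 min later.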
The depositor's hits bear a star; [ ] = remark or other dose. Unless noted, calls follow the shape of the full dose curve.

How did O=C(CCCN1CCC(c2ccccc2)C1)c1ccc2c(c1)OCCO2 (stereo unspecified) do in these assays?
TSG101-PTAP inh: 4%; D3 antag: -82*; DRD3 agonist: -33; MmCpn inh: 0%; Rango complex inh: -1%; Rango release inh: 7%

Results for COc1ccccc1N1CCN(CCCCOc2ccc(C)cc2C)CC1 ?
TSG101-PTAP inh: -1%; D3 antag: -86*; DRD3 agonist: -11; MmCpn inh: -6%; Rango complex inh: 7%; Rango release inh: 7%

Results for COc1cccc(CN(C)CC(=O)NCc2ccc(F)cc2)c1OC ?
TSG101-PTAP inh: -4%; D3 antag: 5; DRD3 agonist: -3; MmCpn inh: -1%; Rango complex inh: 2%; Rango release inh: -5%

What do the screens show for `OCC1(CCOc2ccccc2)CCN(Cc2ccc3cccc(F)c3n2)CC1`?
TSG101-PTAP inh: 1%; D3 antag: -87*; DRD3 agonist: -14; MmCpn inh: -2%; Rango complex inh: 2%; Rango release inh: 6%

What do the screens show for `CCN(CC)CCNC(=O)c1cc([N+](=O)[O-])c(N(C)C)cc1OC`?
TSG101-PTAP inh: -1%; D3 antag: -93*; DRD3 agonist: -22; MmCpn inh: 2%; Rango complex inh: -2%; Rango release inh: 16%

What do the screens show for `CCN(c1ccc(OC)cc1)S(=O)(=O)c1csc(C(N)=O)c1`?
TSG101-PTAP inh: -1%; D3 antag: 0; DRD3 agonist: -1; MmCpn inh: -1%; Rango complex inh: 1%; Rango release inh: 10%

What do the screens show for `O=C1CC[C@@H]2CC3(C[C@@H]4CCN1[C@H]24)Nc1cc(Cl)ccc1NC3=NC1CCCCC1` (stereo partly specified)?
TSG101-PTAP inh: -7%; D3 antag: -63*; DRD3 agonist: -35; Rango complex inh: 0%; Rango release inh: 17%

How did CC1=CC(C)(C)N=C(Nc2ccc(C)cc2)S1 do in these assays?
TSG101-PTAP inh: -7%; D3 antag: -74*; DRD3 agonist: 5; MmCpn inh: -1%; Rango complex inh: -2%; Rango release inh: 5%

What do the screens show for `C=CCC1C=CCC(CC=C)N1C(=O)c1ccccc1[N+](=O)[O-]` (stereo unspecified)?
TSG101-PTAP inh: 0%; D3 antag: 17; DRD3 agonist: 2; MmCpn inh: 1%; Rango complex inh: 0%; Rango release inh: -19%

How did CN(C)S(=O)(=O)Oc1cccc(C(=O)Nc2cccc(Cl)c2)c1 do in these assays?
TSG101-PTAP inh: -8%; D3 antag: inconclusive; DRD3 agonist: 3; MmCpn inh: 2%; Rango complex inh: -1%; Rango release inh: -9%

Results for CCN1CCN(C(=S)c2ccc(Br)cc2)CC1 ?
D3 antag: -55*; DRD3 agonist: -24; MmCpn inh: -22%; Rango complex inh: -1%; Rango release inh: 0%

Results for O=C(CN1CCN(C2CCCCC2)CC1)Nc1ccc(Br)cc1 ?
TSG101-PTAP inh: -2%; D3 antag: -53*; DRD3 agonist: -20; MmCpn inh: -2%; Rango complex inh: 1%; Rango release inh: -5%

Results for CCCCN(c1ccccc1)c1ncnc2c1cnn2-c1ccc(Cl)cc1 ?
DRD3 agonist: -8

How did Cc1ccc(Cl)cc1-c1cc(C(=O)NCc2ccc(C(F)(F)F)cc2)[nH]n1 do in these assays?
D3 antag: -54*; DRD3 agonist: -11

Results for CCCc1nn2c(=O)cc(COc3ccc(/C=C(\C#N)C(=O)Nc4ccccc4)cc3)nc2s1 ?
DRD3 agonist: -8

Results for Cn1c(SCc2nc(-c3ccccc3)no2)nnc1-c1cccs1 ?
TSG101-PTAP inh: -10%; D3 antag: 11; DRD3 agonist: 32*; MmCpn inh: -7%; Rango complex inh: 4%; Rango release inh: 11%

How did CCN1CCc2c(sc3c2c(NCc2ccco2)nc2nnnn23)C1 do in these assays?
TSG101-PTAP inh: -16%; D3 antag: -65*; DRD3 agonist: 2; MmCpn inh: 1%; Rango complex inh: inconclusive; Rango release inh: inconclusive

Results for Cc1ccc(NC(=O)CN2C(=O)C3CCCCN3C(=O)c3ccccc32)cc1 (stereo unspecified) ?
TSG101-PTAP inh: -3%; D3 antag: 18; DRD3 agonist: 7; Rango complex inh: -1%; Rango release inh: 3%

What do the screens show for `C=CCC1Cc2c(cccc2[N+](=O)[O-])C(CC=C)N1` (stereo unspecified)?
TSG101-PTAP inh: -1%; D3 antag: 8; DRD3 agonist: 41*; MmCpn inh: 0%; Rango complex inh: 1%; Rango release inh: 16%

Results for CSc1ccc(-c2nc3cccc(C)n3c2Nc2ccc3c(c2)OCO3)cc1 ?
DRD3 agonist: -4

How did CCCCCn1c(=S)[nH]c2cc(C(=O)N3CCN(C(=O)OCC)CC3)ccc2c1=O do in these assays?
TSG101-PTAP inh: -3%; D3 antag: -90*; DRD3 agonist: 3; MmCpn inh: 1%; Rango complex inh: -2%; Rango release inh: 43%

How did O=[N+]([O-])c1cc(-c2ncccn2)c([N+](=O)[O-])s1 do in these assays?
TSG101-PTAP inh: -1%; D3 antag: -104*; DRD3 agonist: -19; MmCpn inh: -1%; Rango complex inh: 0%; Rango release inh: -5%

How did CCC(c1nnnn1-c1ccc2c(c1)OCCO2)N1CCN(c2ccccc2)CC1 (stereo unspecified) do in these assays?
D3 antag: 68; DRD3 agonist: 4

How did CN1CCN(CCOC2Cc3ccccc3Sc3ccc(Cl)cc32)CC1 (stereo unspecified) do in these assays?
TSG101-PTAP inh: 1%; D3 antag: -63*; DRD3 agonist: -8; MmCpn inh: 3%; Rango complex inh: 2%; Rango release inh: -4%

Results for C=CCN1CCc2c(cc(O)c(O)c2Cl)C(c2ccccc2)C1 (stereo unspecified) ?
TSG101-PTAP inh: 0%; D3 antag: 0; DRD3 agonist: 97*; MmCpn inh: 0%; Rango complex inh: 0%; Rango release inh: -1%

How did COc1cccc(NC(=O)Cn2c(=O)n(-c3ccc(C)cc3)c(=O)c3ccccc32)c1 do in these assays?
DRD3 agonist: 12

How did Cc1ccc(Sc2ccc(CO)cc2[N+](=O)[O-])cc1 do in these assays?
TSG101-PTAP inh: 0%; D3 antag: inconclusive; DRD3 agonist: -8; MmCpn inh: 1%; Rango complex inh: -1%; Rango release inh: 11%

How did CCOc1ccc(-c2cnc(NCc3ccc(C(F)(F)F)cc3)n2C)cc1 do in these assays?
DRD3 agonist: -31

High-throughput results as filed in PubChem.
